Where “and” joins values, the source holds several entries; their conditions need not be identical. Equal entries are not always repeated. Results filed as inconclusive are left out. More than one record can exist for a structure, and the calls need not agree. Calls of active or inactive are those of the source. Unless noted, calls come from the whole dose curve; as a rule, active = well fitted curve in the direction sought with a large enough effect in the repeat runs; inconclusive = weak or mixed curves; inactive = no such curve, though single readings can be large; an effect the other way counts as inactive or inconclusive.

A short description of experiment [1]: Human pregnane X receptor (PXR) small molecule agonists, qHTS cell viability counter screen (AID 1346977). Note: nearly all actives have a fitted effect of over 50% in size. The method in brief: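 HepG2 cells stably carrying the PXR-Luc reporter are cultured with 5% charcoal-stripped FBS and treated with compounds for 24hr. CellTiter-Fluor is added at 23hr and fluorescence is read after 1hr.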
(qHTS replaces the single test concentration by a dilution series.)

Experiment [2] is described as follows: Caspase-3/7 induction in HepG2 cells by small molecules, qHTS assay (AID 1346978). Note: nearly all actives have a fitted effect of over 15% in size. The essentials:
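Caspase-3/7 induction was measured by Caspase-Glo 3/7 luminescence (30 min, room temperature) after a 17 hr compound exposure of wild-type HepG2 cells seeded at 2,000 per well and pre-incubated 5 hr.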

The nature of experiment [3]: Caspase-3/7 induction in CHO-K1 cells by small molecules, qHTS assay (AID 1346980). Note: nearly all actives have a fitted effect of over 15% in size. The method in brief: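 Luminescent Caspase-Glo 3/7 read (30min, room temperature) quantified apoptosis induction. Cells were wild-type CHO-K1, treated with compound for 17hr at 37 C and 5% CO2.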
Experiment [4] can be described thus: Caspase-3/7 induction in HepG2 cells by small molecules, qHTS cell viability counter screen (AID 1346981). Note: nearly all actives have a fitted effect of over 30% in size. Note: potency is the fitted concentration of half-maximal effect. The method in brief:
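Fluorescence read-out of live-cell protease activity (CellTiter-Fluor) after 1 hr with reagent. This was measured in the same wells as the caspase-3/7 luminescence, on HepG2 cells exposed to DMSO-dissolved compounds for 16 hr at 37 C.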

Experiment [5] addresses Nuclear receptor subfamily 1 group I member 2 (Homo sapiens) (UniProt O75469). Briefly: Human pregnane X receptor (PXR) small molecule agonists, qHTS assay (AID 1346982). Note: nearly all actives have a fitted effect of over 35% in size. Note: potency is the fitted concentration of half-maximal effect. The method in brief:
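HepG2 PXR-Luc reporter line, 5% charcoal-stripped FBS; 5 hr pre-incubation, compound (DMSO) 24 hr at 37 C/5% CO2; ONE-Glo 30 min RT; luminescence read-out.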

The target in experiment [6] is Acetylcholinesterase (Homo sapiens) (UniProt P22303). Briefly: Acetylcholinesterase (AChE) small molecule antagonists: colormetric cell-based qHTS assay (AID 1347395; calls by dose curve; note: nearly all actives have a fitted effect of over 30% in size). The essentials:
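Quantitative HTS in attached SH-SY5Y cells: 30 min compound exposure, then 90 min with acetylthiocholine and DTNB at 37 C; colour from thiocholine reports AChE activity.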

The target is the same in experiment [7]. In words: Acetylcholinesterase (AChE) small molecule antagonists: enzyme-based qHTS assay (AID 1347397; calls by dose curve; note: nearly all actives have a fitted effect of over 55% in size). Conditions: Potency: AChE enzyme activity inhibition. The method in brief:
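Colorimetric DTNB readout of acetylthiocholine hydrolysis, 10 min at room temperature, after 30 min room-temperature exposure of 50 mU/mL recombinant human enzyme to compound; DMSO vehicle control.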

Experiment [8] shares this target. In words: Acetylcholinesterase (AChE) small molecule antagonists: fluorescence cell-based qHTS assay (AID 1347398; calls by dose curve; note: nearly all actives have a fitted effect of over 50% in size). Conditions: Potency: AChE activity. The method in brief:
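Cellular AChE activity read as thiocholine from acetylthiocholine hydrolysis, detected by Thiolite Green fluorescence at 490/520 nm after 40 min at room temperature. Compounds were pre-incubated 30 min at 37 C on adherent SH-SY5Y cells.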

The target is the same in experiment [9]. Briefly: Acetylcholinesterase (AChE) small molecule antagonists: enzyme-based qHTS assay with human liver microsomes (AID 1347399; calls by dose curve; note: nearly all actives have a fitted effect of over 60% in size). Particulars: Potency: qHTS inhibition. The essentials: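 Recombinant human AChE (50 mU/mL in the enzyme mix) and human liver microsomes (0.25 mg/mL final) were preincubated with compound and NADPH (0.25 mg/mL final) for 30 min at 37 C. Acetylthiocholine/DTNB was then added; thiocholine was read colorimetrically after 10 min at room temperature.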

The target of experiment [10] is Cytochrome P450 2D6 (Homo sapiens) (UniProt P10635). In words: Cytochrome P450 Family 2 Subfamily D Member 6 (CYP2D6) small molecule antagonists: luciferase reporter qHTS assay (AID 1671196). Note: nearly all actives have a fitted effect of over 50% in size. Note: potency is the fitted concentration of half-maximal effect. The essentials: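 Luminogenic proluciferin substrate, CYP2D6 enzyme; 10 min RT preincubation with compound, NADPH regeneration system added, 1 h RT. Stop/detection reagent, 20 min RT, luminescence read (RLU). Signal proportional to CYP activity.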
Cytochrome P450 2D6 (Homo sapiens), sequence (P10635 whole entry, looked up): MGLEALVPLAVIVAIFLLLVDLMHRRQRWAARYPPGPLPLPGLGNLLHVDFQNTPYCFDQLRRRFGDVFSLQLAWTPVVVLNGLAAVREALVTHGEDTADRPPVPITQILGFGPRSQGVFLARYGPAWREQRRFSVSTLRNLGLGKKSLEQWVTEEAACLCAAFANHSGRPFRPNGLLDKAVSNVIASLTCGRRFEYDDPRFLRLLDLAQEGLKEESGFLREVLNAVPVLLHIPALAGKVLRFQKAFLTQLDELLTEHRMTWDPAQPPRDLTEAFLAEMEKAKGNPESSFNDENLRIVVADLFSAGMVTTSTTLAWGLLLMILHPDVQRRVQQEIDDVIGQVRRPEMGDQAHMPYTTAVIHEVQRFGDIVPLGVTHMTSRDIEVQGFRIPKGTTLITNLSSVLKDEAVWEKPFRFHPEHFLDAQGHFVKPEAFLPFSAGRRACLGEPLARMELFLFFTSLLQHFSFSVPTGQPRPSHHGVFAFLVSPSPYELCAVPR
Background: Reporter assays use an easily measured gene product as a stand-in for the process of interest.

Experiment [11] has as its target Cytochrome P450 2C19 (Homo sapiens) (UniProt P33261). Briefly: Cytochrome P450 Family 2 Subfamily C Member 19 (CYP2C19) small molecule antagonists: luciferase reporter qHTS assay (AID 1671197). Note: nearly all actives have a fitted effect of over 65% in size. Note: potency is the fitted concentration of half-maximal effect. The essentials: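 P450-Glo CYP2C19 system: enzyme-substrate mix with compound 10 min at room temperature, then NADPH regeneration solution, 1 h at 37C. Proluciferin-to-luciferin conversion detected by luminescence after 20 min with detection reagent; ketoconazole as positive control.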

Experiment [12] concerns the target Cytochrome P450 2C9 (Homo sapiens) (UniProt P11712). In words: Cytochrome P450 Family 2 Subfamily C Member 9 (CYP2C9) small molecule antagonists: luciferase reporter qHTS assay (AID 1671198). Note: nearly all actives have a fitted effect of over 50% in size. Note: potency is the fitted concentration of half-maximal effect. The method in brief: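 Enzyme-substrate mix preincubated with compound 10 min at room temperature; reaction started with NADPH regeneration solution, 1 h 37C. Luminescent luciferin product read after 20 min detection reagent.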

The target in experiment [13] is Cytochrome P450 1A2 (Homo sapiens) (UniProt P05177). Briefly: Cytochrome P450 Family 1 Subfamily A Member 2 (CYP1A2) small molecule antagonists: luciferase reporter qHTS assay (AID 1671199). Note: nearly all actives have a fitted effect of over 50% in size. Note: potency is the fitted concentration of half-maximal effect. The essentials: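 Luminescence readout (relative luminescence units) after luciferin detection reagent, 20 min RT. Preceded by 1 h room-temperature CYP1A2 reaction with NADPH regeneration solution following 10 min compound preincubation with enzyme and proluciferin substrate. Furafylline positive control.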
Cytochrome P450 1A2 (Homo sapiens), sequence (P05177 whole entry, looked up): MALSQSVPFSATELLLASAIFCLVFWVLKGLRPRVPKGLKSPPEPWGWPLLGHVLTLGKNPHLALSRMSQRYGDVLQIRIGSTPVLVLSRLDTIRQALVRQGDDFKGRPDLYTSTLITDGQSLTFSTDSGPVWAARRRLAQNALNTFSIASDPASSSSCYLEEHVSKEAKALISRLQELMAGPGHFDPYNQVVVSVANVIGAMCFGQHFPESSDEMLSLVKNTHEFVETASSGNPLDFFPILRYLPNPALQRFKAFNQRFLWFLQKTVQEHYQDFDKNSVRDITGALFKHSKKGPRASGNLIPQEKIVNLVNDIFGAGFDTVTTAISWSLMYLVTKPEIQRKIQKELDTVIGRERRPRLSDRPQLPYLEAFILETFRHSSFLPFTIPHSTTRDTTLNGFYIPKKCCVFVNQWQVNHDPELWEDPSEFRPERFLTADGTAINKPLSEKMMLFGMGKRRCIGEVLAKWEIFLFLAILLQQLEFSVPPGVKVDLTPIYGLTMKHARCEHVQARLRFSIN

Experiment [14] addresses Voltage-gated inwardly rectifying potassium channel KCNH2 (Homo sapiens) (UniProt Q12809). In words: Human Ether-a-go-go-Related Gene (hERG) channel small molecule antagonists: fluorescence cell-based qHTS assay (AID 1671200). The method in brief:
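First, 1000 cells per well are seeded and cultured overnight at 37 C. Next, FluxOR II dye is loaded for 1 h at room temperature, protected from light. After 10 more minutes, stimulus is added and fluorescence is read.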
For orientation: Block of hERG is tested as a sign of cardiac risk.

Experiment [15] deals with Cytochrome P450 3A4 (Homo sapiens) (UniProt P08684). Briefly: Cytochrome P450 Family 3 Subfamily A Member 4 (CYP3A4) small molecule antagonists: luciferase reporter qHTS assay (AID 1671201). Note: nearly all actives have a fitted effect of over 50% in size. Note: potency is the fitted concentration of half-maximal effect. The essentials: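 Enzyme and proluciferin substrate are mixed with test chemicals for 10 min, then NADPH regeneration system drives turnover for 1 h at room temperature. A detection reagent halts the reaction; luminescence after 20 min gives relative activity.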
Cytochrome P450 3A4 (Homo sapiens), sequence (P08684 whole entry, looked up): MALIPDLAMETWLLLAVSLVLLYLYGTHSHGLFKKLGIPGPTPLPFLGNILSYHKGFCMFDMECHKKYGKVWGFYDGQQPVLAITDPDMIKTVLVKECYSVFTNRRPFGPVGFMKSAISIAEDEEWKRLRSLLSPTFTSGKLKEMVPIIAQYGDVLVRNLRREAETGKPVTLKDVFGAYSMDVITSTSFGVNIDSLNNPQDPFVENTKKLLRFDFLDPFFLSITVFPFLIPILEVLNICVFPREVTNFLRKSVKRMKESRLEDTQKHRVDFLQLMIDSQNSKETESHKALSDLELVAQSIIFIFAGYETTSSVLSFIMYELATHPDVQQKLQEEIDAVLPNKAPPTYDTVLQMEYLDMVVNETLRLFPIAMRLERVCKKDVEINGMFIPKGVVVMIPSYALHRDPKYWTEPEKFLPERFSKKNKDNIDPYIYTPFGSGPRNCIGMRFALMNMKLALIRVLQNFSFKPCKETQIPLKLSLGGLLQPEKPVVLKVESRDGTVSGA

In experiment [16] the target is Nuclear receptor subfamily 1 group I member 2 (Rattus norvegicus) (UniProt Q9R1A7). Briefly: Rat pregnane X receptor (rPXR) activation by small molecules, qHTS assay (AID 1346983). Note: nearly all actives have a fitted effect of over 20% in size. Conditions: rPXR luciferase reporter cells, One-Glo luminescence, 24 h; stronger effect = higher value. The method in brief:
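Luminescent readout (One-Glo luciferase, 30 min room temperature) followed 24 hr compound treatment at 37 C of rPXR cells plated 2,000 per well and preincubated 5hr; qHTS format with compounds delivered in DMSO.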

In experiment [17] the target is Nuclear receptor subfamily 1 group I member 2 (Homo sapiens) (UniProt O75469). Briefly: CYP3A4 induction through human pregnane X receptor (PXR) by small molecules, qHTS assay (AID 1346984). Note: nearly all actives have a fitted effect of over 40% in size. The method in brief: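 HepG2-derived DPX-2 line carrying PXR plus a CYP3A4-promoter luciferase reporter; cells plated 5 hr, compound-exposed 24 hr at 37C. CYP3A4 activity probed with 3uM (final) Luciferin-IPA for 3hr, then luciferase read after One-Glo.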
Nuclear receptor subfamily 1 group I member 2 (Homo sapiens), sequence (O75469 whole entry, looked up): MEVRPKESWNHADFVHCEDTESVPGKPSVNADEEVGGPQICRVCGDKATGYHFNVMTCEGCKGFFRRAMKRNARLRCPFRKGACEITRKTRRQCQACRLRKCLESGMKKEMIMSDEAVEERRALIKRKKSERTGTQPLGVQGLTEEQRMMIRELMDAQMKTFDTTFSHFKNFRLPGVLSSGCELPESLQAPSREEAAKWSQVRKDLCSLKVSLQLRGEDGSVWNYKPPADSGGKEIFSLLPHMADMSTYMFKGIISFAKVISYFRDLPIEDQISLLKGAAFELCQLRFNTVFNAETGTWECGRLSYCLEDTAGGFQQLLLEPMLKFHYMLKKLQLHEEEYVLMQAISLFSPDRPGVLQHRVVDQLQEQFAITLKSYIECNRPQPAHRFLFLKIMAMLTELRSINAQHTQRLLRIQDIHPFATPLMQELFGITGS

Experiment [18] has the same target. Briefly: Human pregnane X receptor (PXR) activation by small molecules, qHTS assay (AID 1346985). Note: nearly all actives have a fitted effect of over 40% in size. The method in brief:
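DPX-2 cells (HepG2 co-transfected with a PXR response element and a CYP3A4-promoter luciferase construct) were seeded at 2,000 per well, rested 5 hr at 37C, then exposed to DMSO-dissolved compounds for 24 hr. Activation was read as luciferase luminescence.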

Experiment [19] in a line: Caspase-3/7 induction in CHO-K1 cells by small molecules, qHTS cell viability counter screen (AID 1346979). Note: nearly all actives have a fitted effect of over 35% in size. The essentials: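 Seeding: 1,500 CHO-K1 cells/well. Rest: 5hr, 37C. Treatment: compounds in DMSO, 16hr. Read: CellTiter-Fluor, 1hr, fluorescence.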
% is set by controls: 0 for no effect and ±100 for the full control effect.

Cytochrome P450 2C19 (Homo sapiens), sequence (P33261 whole entry, looked up): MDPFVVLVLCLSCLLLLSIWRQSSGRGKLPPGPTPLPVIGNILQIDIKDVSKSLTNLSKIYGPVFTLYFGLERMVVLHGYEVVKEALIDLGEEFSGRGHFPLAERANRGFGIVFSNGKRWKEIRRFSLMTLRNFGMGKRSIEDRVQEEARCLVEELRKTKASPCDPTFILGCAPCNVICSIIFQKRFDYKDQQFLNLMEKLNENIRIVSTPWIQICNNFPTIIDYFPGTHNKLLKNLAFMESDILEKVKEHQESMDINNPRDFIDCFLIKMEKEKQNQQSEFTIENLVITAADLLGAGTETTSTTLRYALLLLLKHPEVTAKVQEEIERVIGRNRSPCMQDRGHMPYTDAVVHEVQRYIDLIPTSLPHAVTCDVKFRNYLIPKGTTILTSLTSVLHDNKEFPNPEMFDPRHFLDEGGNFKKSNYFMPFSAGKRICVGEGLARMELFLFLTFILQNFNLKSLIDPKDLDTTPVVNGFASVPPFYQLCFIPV
Acetylcholinesterase (Homo sapiens), sequence (P22303 whole entry, looked up): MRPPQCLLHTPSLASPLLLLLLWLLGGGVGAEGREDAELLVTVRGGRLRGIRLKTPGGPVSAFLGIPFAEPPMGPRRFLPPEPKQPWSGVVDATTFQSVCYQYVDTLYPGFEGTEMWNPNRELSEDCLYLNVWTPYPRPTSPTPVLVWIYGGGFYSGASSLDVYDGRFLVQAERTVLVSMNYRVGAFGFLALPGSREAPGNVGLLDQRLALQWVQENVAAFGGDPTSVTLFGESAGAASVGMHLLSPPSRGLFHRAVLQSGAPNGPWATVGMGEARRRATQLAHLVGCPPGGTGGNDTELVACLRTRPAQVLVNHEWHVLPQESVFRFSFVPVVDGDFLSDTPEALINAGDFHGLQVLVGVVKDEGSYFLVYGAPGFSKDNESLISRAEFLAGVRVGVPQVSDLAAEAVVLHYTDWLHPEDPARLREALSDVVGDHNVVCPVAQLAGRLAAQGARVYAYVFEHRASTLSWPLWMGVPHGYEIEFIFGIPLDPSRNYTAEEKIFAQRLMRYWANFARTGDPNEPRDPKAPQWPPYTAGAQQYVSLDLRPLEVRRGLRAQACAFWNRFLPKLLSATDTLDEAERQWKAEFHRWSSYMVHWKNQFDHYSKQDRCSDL
Voltage-gated inwardly rectifying potassium channel KCNH2 (Homo sapiens), sequence (Q12809 whole entry, looked up): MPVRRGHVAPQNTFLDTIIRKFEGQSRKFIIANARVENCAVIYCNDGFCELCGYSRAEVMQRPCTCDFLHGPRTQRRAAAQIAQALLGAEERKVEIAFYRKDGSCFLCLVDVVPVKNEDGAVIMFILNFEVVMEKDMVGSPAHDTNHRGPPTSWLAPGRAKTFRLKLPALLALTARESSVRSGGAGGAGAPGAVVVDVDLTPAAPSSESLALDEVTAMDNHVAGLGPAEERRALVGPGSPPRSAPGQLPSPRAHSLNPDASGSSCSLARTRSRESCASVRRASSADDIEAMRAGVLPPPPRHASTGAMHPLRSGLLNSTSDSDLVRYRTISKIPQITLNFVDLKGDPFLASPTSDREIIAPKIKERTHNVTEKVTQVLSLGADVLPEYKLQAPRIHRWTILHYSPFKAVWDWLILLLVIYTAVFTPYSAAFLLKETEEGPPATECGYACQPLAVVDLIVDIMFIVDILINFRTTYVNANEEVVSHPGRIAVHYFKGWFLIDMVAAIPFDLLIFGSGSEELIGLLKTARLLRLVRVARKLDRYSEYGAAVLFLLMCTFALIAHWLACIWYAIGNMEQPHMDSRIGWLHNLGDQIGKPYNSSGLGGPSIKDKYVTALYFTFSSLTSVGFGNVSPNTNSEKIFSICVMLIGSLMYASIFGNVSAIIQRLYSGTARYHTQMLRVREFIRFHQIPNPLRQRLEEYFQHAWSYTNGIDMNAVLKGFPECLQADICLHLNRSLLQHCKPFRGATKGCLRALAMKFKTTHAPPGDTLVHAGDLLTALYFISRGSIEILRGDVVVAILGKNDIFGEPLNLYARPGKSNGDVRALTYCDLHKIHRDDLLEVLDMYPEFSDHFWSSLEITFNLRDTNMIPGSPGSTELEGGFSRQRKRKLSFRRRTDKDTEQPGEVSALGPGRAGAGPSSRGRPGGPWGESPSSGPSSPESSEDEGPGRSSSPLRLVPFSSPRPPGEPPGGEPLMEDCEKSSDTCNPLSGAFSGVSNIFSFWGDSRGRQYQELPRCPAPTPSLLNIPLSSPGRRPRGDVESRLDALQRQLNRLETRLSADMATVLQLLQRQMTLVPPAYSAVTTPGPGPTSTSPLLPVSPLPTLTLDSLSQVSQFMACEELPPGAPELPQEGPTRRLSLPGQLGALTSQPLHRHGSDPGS
Cytochrome P450 2C9 (Homo sapiens), sequence (P11712 whole entry, looked up): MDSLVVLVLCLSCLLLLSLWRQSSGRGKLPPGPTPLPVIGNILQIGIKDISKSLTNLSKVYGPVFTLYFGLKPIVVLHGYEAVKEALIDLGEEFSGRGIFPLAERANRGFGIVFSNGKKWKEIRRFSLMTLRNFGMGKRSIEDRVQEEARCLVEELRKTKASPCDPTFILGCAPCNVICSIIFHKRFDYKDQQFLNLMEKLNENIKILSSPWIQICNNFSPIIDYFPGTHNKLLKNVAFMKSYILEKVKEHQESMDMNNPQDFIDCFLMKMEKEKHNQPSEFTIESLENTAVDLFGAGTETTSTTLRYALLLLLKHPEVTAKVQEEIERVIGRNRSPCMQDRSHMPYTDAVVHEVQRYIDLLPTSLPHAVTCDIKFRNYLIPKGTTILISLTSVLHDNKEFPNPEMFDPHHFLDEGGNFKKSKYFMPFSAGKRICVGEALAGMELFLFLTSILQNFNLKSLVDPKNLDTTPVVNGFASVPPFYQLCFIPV

Take `O=C(O)c1nn(Cc2ccc(Cl)cc2Cl)c2ccccc12`: the Potency entry in experiment [1], in [2], in [3], in experiment [4], in experiment [6] and in experiment [7] was “inactive” in each case. Further, the Potency result in [8], in experiment [9], in experiment [11], in [13], in [14] and in experiment [15] was “inactive” in each case. The Potency is 60.7 µM (active) and inactive in experiment [5]; 62.8 µM (active) and inactive in [10]; 70.5 µM (active) and inactive in [12].
`Cc1ccc(N=CN(C)C=Nc2ccc(C)cc2C)c(C)c1`: the Potency entry in [2], in [3], in experiment [4], in experiment [17], in experiment [6] and in [7] was “inactive” in each case. Further, the Potency entry in experiment [8], in experiment [9], in experiment [12] and in experiment [14] was “inactive” each time. For the same molecule, the Potency was 15.4 µM (active) and inactive in experiment [5]; 31.9 µM (active) and 35.6 µM (active) and 27.5 µM (active) in experiment [10]; 79.6 µM (active) and inactive in experiment [11]; 31.9 µM (active) and 35.6 µM (active) and 30.9 µM (active) in [13]. The max activation in experiment [16] is 0.462% (inactive). Also, the call in experiment [18] was inactive.
As to `Nc1ccc([N+](=O)[O-])cc1N`, the Potency entry in experiment [2], in [3], in [6], in experiment [7], in experiment [8] and in experiment [9] was “inactive” each time. Besides, the Potency entry in experiment [14] was “inactive”. Also, the Potency was 54.4 µM (active) and 54.5 µM (active) in experiment [4]; 8.63 µM (active) in experiment [5]; “inactive and 71 µM (active)” in experiment [10]; 25.2 µM (active) in [11]; 39.9 µM (active) and 63.3 µM (active) in [12]; 35.6 µM (active) and 31.7 µM (active) in experiment [13]. Besides, in [15], the Potency is 35.6 µM (active) and inactive.
Turning to `Nc1ccc2ccccc2c1`, the Potency result in experiment [2], in [19], in [3], in experiment [4], in [6] and in [7] was “inactive” in each case. In addition, the Potency entry in experiment [8], in experiment [9] and in experiment [14] was “inactive” in each case. The Potency in experiment [5] was 46.9 µM (active) and 43.3 µM (active); in experiment [10] it was 24.3 µM (active) and 15.9 µM (active); in experiment [11], 9.69 µM (active) and 31.7 µM (active); in experiment [12], 27.3 µM (active) and 31.7 µM (active); in experiment [13], 1.72 µM (active) and 2 µM (active).
Turning to `[Cl-].[Cl-].[Cl-].[Fe+3]`, the Potency entry in experiment [2], in experiment [19], in experiment [3], in [4] and in experiment [14] was “inactive” throughout.
For `O=S(=O)(O)C(F)(F)C(F)(F)C(F)(F)C(F)(F)C(F)(F)C(F)(F)C(F)(F)C(F)(F)F`, the Potency result in [2], in [3], in experiment [4], in [6], in [7] and in experiment [8] was “inactive” each time. Moreover, the Potency entry in experiment [9], in experiment [10] and in experiment [14] was “inactive” throughout. Also, the Potency entry was “inactive and 54.5 µM (active)” in [5]; 42.6 µM (active) and 22.4 µM (active) in [11]; 537 nM (active) and 502 nM (active) and 423 nM (active) in experiment [12]; “inactive and 50.2 µM (active)” in [13].
In the case of `c1ccc(C2CO2)cc1` (configuration not stated), the Potency entry in experiment [2], in experiment [19], in [3], in experiment [4], in experiment [5] and in experiment [6] was “inactive” in each case. The Potency result in [7], in experiment [8], in experiment [9], in [10], in experiment [13] and in experiment [14] was “inactive” throughout. The Potency result in experiment [15] is “inactive”. In addition, the Potency result in experiment [11] was “inactive and 35.6 µM (active)”; in experiment [12], “inactive and 71 µM (active)”.
